Data from PubChem BioAssay (NCATS).
Inconclusive results are not listed. Activity calls are given as the source filed them. Calls come from the whole dose curve; as a rule, active = well fitted inhibition curve with a large enough effect; inconclusive = small, poorly fitted or top-dose-only effect; inactive = flat fitted curve, though single readings scatter.

Experiments:
[1] = qHTS profiling for inhibitors of Plasmodium falciparum proliferation (AID 504749);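 for activity, negative = inhibition: 0% = DMSO vehicle and full inhibition = artemisinin control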; for all read-outs here: nearly all actives have a fitted effect of over 60% in size; conditions: P. falciparum in erythrocytes, SYBR Green DNA, 72 h; for activity, negative = inhibition: at 28.7 µM (top of the series)
Method in brief: (§1)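 Parasite proliferation within erythrocytes, 72 h exposure. Endpoint: SYBR Green I fluorescence after overnight lysis at room temperature. Controls: 0.29 uM artemisinin, DMSO.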

[2] = test system: 3D7; assay: as above; conditions: P. falciparum in erythrocytes, SYBR Green DNA, 72 h; series mostly up to 28.7 µM
Method in brief: as §1

[3] = test system: 7G8; assay: as above; conditions: P. falciparum in erythrocytes, SYBR Green DNA, 72 h; series mostly up to 28.7 µM
Method in brief: as §1
Potency is the fitted concentration of half-maximal effect.

CC(=O)Nc1ccc(OC(=O)c2ccccc2O)cc1
inactive: activity, negative = inhibition ([1]; parasite line A) -9.69% | activity, negative = inhibition ([1]; parasite line B) 13.7% | Potency [2] | Potency [3]

C=Cc1ccc(S(=O)(=O)O)cc1
inactive: activity, negative = inhibition ([1]; parasite line A) 12.2% | activity, negative = inhibition ([1]; parasite line B) -6.31% | Potency [2] | Potency [3]

CCCCC
inactive: activity, negative = inhibition ([1]; parasite line A) 7.05% | activity, negative = inhibition ([1]; parasite line B) 20.9% | Potency [2] | Potency [3]

C[C@H](CCCC(C)(C)O)[C@H]1CC[C@H]2[C@@H]3CC=C4C[C@@H](O)CC[C@]4(C)[C@H]3CC[C@]12C
inactive: activity, negative = inhibition ([1]; parasite line A) 13.3% | activity, negative = inhibition ([1]; parasite line B) 17.1% | Potency [2]
active: Potency [3] 11200 nM

O=C(CCCCCCCCCCCCC1CCCC1)Nc1ccc(S(=O)(=O)c2ccc(NC(=O)CCCCCCCCCCCCC3CCCC3)cc2)cc1
inactive: activity, negative = inhibition ([1]; parasite line A) -2.51% | activity, negative = inhibition ([1]; parasite line B) 13.1% | Potency [2] | Potency [3]

CC(=O)Oc1cccc(C(=O)O)c1OC(C)=O
inactive: activity, negative = inhibition ([1]; parasite line A) 7.04% | activity, negative = inhibition ([1]; parasite line B) 3.67% | Potency [2] | Potency [3]

O=[n+]1ccn([O-])c2ccccc21
inactive: activity, negative = inhibition ([1]; parasite line A) 14.9% | activity, negative = inhibition ([1]; parasite line B) 3.55% | Potency [2] | Potency [3]

CC1(C)S[C@@H]2[C@H](NC(=O)C3(N)CCCCC3)C(=O)N2[C@H]1C(=O)O
inactive: activity, negative = inhibition ([1]; parasite line A) 1.02% | activity, negative = inhibition ([1]; parasite line B) 10.4% | Potency [2] | Potency [3]

COc1cc(NCCCC(C)N)c2ncccc2c1 (centres undefined)
active: Potency ([1]; parasite line A) 2000 nM | Potency ([1]; parasite line B) 891 nM | Potency [2] 2000 nM | Potency [3] 224 nM

COC(=O)CC[C@H](N)C(=O)O
inactive: activity, negative = inhibition ([1]; parasite line A) 18.1% | activity, negative = inhibition ([1]; parasite line B) 11.5% | Potency [2] | Potency [3]

Cc1cccc(C)c1NC(=O)NC1=CCCN1C
inactive: activity, negative = inhibition ([1]; parasite line A) 5.4% | activity, negative = inhibition ([1]; parasite line B) 1.38% | Potency [2] | Potency [3]

O=C(NNCNNC(=O)c1ccncc1)c1ccncc1
inactive: activity, negative = inhibition ([1]; parasite line A) 1.43% | activity, negative = inhibition ([1]; parasite line B) 9.6% | Potency [2] | Potency [3]

C=C1C(CCl)(CCl)C2(Cl)C(Cl)C(Cl)C1(Cl)C2(Cl)Cl (centres undefined)
active: Potency ([1]; parasite line A) 2510 nM | Potency ([1]; parasite line B) 1260 nM | Potency [2] 1780 nM | Potency [3] 282 nM

CCN(CC)C(=S)S
inactive: activity, negative = inhibition ([1]; parasite line A) -22.3% | activity, negative = inhibition ([1]; parasite line B) -18.1% | Potency [2] | Potency [3]

CN(Cc1ccccc1)Cc1ccccc1
inactive: activity, negative = inhibition ([1]; parasite line A) 9.08% | activity, negative = inhibition ([1]; parasite line B) -0.726% | Potency [2] | Potency [3]

C=CC(C)(O)CC/C=C(\C)CCC=C(C)C (centres undefined)
inactive: activity, negative = inhibition ([1]; parasite line A) 2.76% | activity, negative = inhibition ([1]; parasite line B) -4.38% | Potency [2] | Potency [3]

CC(C)[C@@H](N)C(=O)O
inactive: activity, negative = inhibition ([1]; parasite line A) 1.17% | activity, negative = inhibition ([1]; parasite line B) 12.2% | Potency [2] | Potency [3]

COc1ccc(/C=C/C(=O)O)cc1
inactive: activity, negative = inhibition ([1]; parasite line A) 8.39% | activity, negative = inhibition ([1]; parasite line B) -2.19% | Potency [2] | Potency [3]

[O]=[Bi][O]C(=O)[O][Bi]=[O]
inactive: activity, negative = inhibition ([1]; parasite line A) 3.84% | activity, negative = inhibition ([1]; parasite line B) -1.66% | Potency [2]
active: Potency [3] 10000 nM

OCl
inactive: activity, negative = inhibition ([1]; parasite line A) 10.5% | activity, negative = inhibition ([1]; parasite line B) 2% | Potency [2] | Potency [3]

COc1ccc(C(=O)CCC(=O)O)c2ccccc12
inactive: activity, negative = inhibition ([1]; parasite line A) 16.4% | activity, negative = inhibition ([1]; parasite line B) 8.35% | Potency [2] | Potency [3]

c1ccc(-n2cnnn2)cc1
inactive: activity, negative = inhibition ([1]; parasite line A) 4.13% | activity, negative = inhibition ([1]; parasite line B) -7.64% | Potency [2] | Potency [3]

NCCN
inactive: activity, negative = inhibition ([1]; parasite line A) 5.04% | activity, negative = inhibition ([1]; parasite line B) 2.26% | Potency [2] | Potency [3]

C=CCN1CCCC1CNC(=O)c1cc(S(N)(=O)=O)cc(OC)c1OC (centres undefined)
inactive: activity, negative = inhibition ([1]; parasite line A) -0.688% | activity, negative = inhibition ([1]; parasite line B) 8.33% | Potency [2] | Potency [3]

CC/C(=C(/CC)c1ccc(OP(=O)(O)O)cc1)c1ccc(OP(=O)(O)O)cc1
inactive: activity, negative = inhibition ([1]; parasite line A) 13.6% | activity, negative = inhibition ([1]; parasite line B) -2.71% | Potency [2] | Potency [3]

COC(=O)C(CN)c1c[nH]c2ccc(OC)cc12 (centres undefined)
inactive: activity, negative = inhibition ([1]; parasite line A) -3.75% | activity, negative = inhibition ([1]; parasite line B) -2.84% | Potency [2] | Potency [3]

CCN(CC)CCC(=O)N1c2ccccc2Sc2ccc(C(F)(F)F)cc21
active: Potency [3] 11200 nM
inactive: activity, negative = inhibition ([1]; parasite line A) -4.68% | activity, negative = inhibition ([1]; parasite line B) -16.3% | Potency [2]

CCOc1ccc(S(=O)(=O)O)c2cccnc12
inactive: activity, negative = inhibition ([1]; parasite line A) 8.12% | activity, negative = inhibition ([1]; parasite line B) 6.17% | Potency [2] | Potency [3]

Nc1ncnc2c1ncn2CCOCP(=O)(O)O
inactive: activity, negative = inhibition ([1]; parasite line A) 14.6% | activity, negative = inhibition ([1]; parasite line B) 5.72% | Potency [2] | Potency [3]

CCC(C)[C@@H](N)C(=O)O (some centres undefined)
inactive: activity, negative = inhibition ([1]; parasite line A) 11.4% | activity, negative = inhibition ([1]; parasite line B) 24.4% | Potency [2] | Potency [3]

CC(CNC(=O)c1cccnc1)NC(=O)c1cccnc1 (centres undefined)
inactive: activity, negative = inhibition ([1]; parasite line A) 8.56% | activity, negative = inhibition ([1]; parasite line B) 11.1% | Potency [2] | Potency [3]
